Hits are enriched below; roughly 10% of the tested compounds scored in any of these assays.
Six1-Eya2 inh – blocks human Six1 binding to Eya2 | Q15475+O00167 | AlphaScreen GST-Six1/His-Eya2 binding, biochemical; active compounds read low | activity change, % (no concentration beside the values) | 0.56% of 360,000 active | AID 651725; in the data active means activity change below about -65%; inconclusive means mostly about -30% to -63%; further: on the % scale 0 is the no-effect control and ±100 the full control effect
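Six1/Eya2 binding was read as AlphaScreen signal after compounds were pinned into GST-Six1 plus His-tagged Eya2 (5X stock 250/500 nM) in pH 8.0 Tris/NaCl/TCEP buffer, beads added, then incubated 1 h, 37 C, dark.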
CtBP-E1A blk – blocks the CtBP interaction with E1A; AlphaScreen GST-E1A/His-CtBP binding, 1536-well; active compounds read low; 0.49% of 340,000 active; activity change, % (no concentration beside the values); in the data active means activity change below about -65%; inconclusive means mostly about -30% to -63%; further: on the % scale 0 is the no-effect control and ±100 the full control effect
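In 5 uL wells, 23 nL compound meets equimolar GST-E1A and His-CtBP (5X stock 125 nM each) for 2 h, 37 °C. Beads (5X, 50 ug/mL) then 1 h, 37 °C, dark.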
BAZ2B block – blocks human BAZ2B. AID 504333. Potency, µM (titrated, usually from 114 µM), without a hit: at the top dose activity change, negative = inhibition, usual class: inhibitors. 4.4% of 360,000 active. AlphaScreen BAZ2B-H3K14Ac peptide displacement; further: potency means the concentration at half of the fitted maximal effect; on the % scale 0 is the no-effect control and ±100 the full control effect; nearly all actives have a fitted effect of over 60% in size
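Compounds, titrated to a top concentration of 110 uM, were incubated 30 min at room temperature with preformed BAZ2B/acetyl-K14 H3 peptide complex (50 nM each). Proximity signal was measured by AlphaScreen after 20 min with beads.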
G9a block – blocks human histone lysine methyltransferase G9a. G9a H3K9 monomethylation, AlphaScreen, 2 h. Q96KQ7. AID 504332. 8.8% of 350,000 active. Potency, µM (series often up to 102 µM), for inactives: at the top dose activity, negative = inhibition, most hits filed as inhibitors; further: potency means the concentration at half of the fitted maximal effect; on the % scale 0 is the no-effect control and ±100 the full control effect; nearly all actives have a fitted effect of over 75% in size
Target sequence (Q96KQ7 913-1193 limits assumed): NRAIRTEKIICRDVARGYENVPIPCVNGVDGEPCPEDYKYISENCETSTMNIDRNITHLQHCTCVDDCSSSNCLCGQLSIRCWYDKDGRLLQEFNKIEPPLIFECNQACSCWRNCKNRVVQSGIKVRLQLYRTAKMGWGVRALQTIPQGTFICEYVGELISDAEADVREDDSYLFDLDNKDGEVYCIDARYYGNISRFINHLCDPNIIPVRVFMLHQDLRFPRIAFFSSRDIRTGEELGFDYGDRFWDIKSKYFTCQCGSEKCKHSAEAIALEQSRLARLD
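G9a (20 nM) preincubated 15 min RT with compounds, then 500 nM biotinylated H3K9 peptide and 20 uM SAM added; 2 h RT reaction. Monomethyl-H3K9 product detected by AlphaScreen with anti-H3K9me1 antibody, streptavidin donor and anti-rabbit IgG acceptor beads.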
HP1b binding inh – inhibitors of HP1-beta chromodomain binding to methylated histone tails | AlphaScreen HP1-beta / biotin-H3K9me3 peptide binding | P83916 | Potency, µM (doses to about 114 µM), without a hit: at the highest dose activity change, negative = inhibition, usual class: inhibitors | 0.56% of 390,000 active; further: potency means the concentration at half of the fitted maximal effect; nearly all actives have a fitted effect of over 70% in size
Target sequence (P83916 whole entry, looked up): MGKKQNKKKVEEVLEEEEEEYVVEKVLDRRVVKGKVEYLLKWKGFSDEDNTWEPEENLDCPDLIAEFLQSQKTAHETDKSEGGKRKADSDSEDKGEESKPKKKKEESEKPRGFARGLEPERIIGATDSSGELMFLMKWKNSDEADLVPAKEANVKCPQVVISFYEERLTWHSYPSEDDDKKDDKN
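HP1-beta protein (50 nM final) preincubated 30 min at room temperature with biotinylated H3(1-18)K9me3 peptide (50 nM) in PBS pH 7.4, 0.01% Tween-20, then compound added for 30 min. AlphaScreen streptavidin donor/nickel chelate acceptor beads (10 ug/mL final), 30 min dark, luminescence read.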
JMJD2A Tudor – inhibitors of human JMJD2A Tudor domain | O75164 | Potency, µM (doses to about 114 µM), inactives show at the highest dose activity change, negative = inhibition, most hits filed as inhibitors | 4.4% of 390,000 active | AID 504339 | AlphaScreen JMJD2A-Tudor / H3K4me3 peptide binding; further: potency means the concentration at half of the fitted maximal effect; on the % scale 0 is the no-effect control and ±100 the full control effect; nearly all actives have a fitted effect of over 50% in size
The depositor's hits bear a star; ? = inconclusive; . = no result given; [ ] = dose if it differs, or a comment. Unless noted, the call rests on the fitted dose curve; in most records, active means well fitted inhibition curve with a large enough effect; inconclusive means small, poorly fitted or top-dose-only effect; inactive means no such curve, though single readings can be large or run the other way.

SMILES	Six1-Eya2 inh	CtBP-E1A blk	BAZ2B block	G9a block	HP1b binding inh	JMJD2A Tudor
Cc1ccc2c(c1)C(c1ccccc1)N(C(=O)c1ccc(OC(C)C)cc1)CC(=O)N2 (stereo not drawn)	.	.	-37%	-2%[59 µM]	-8%	?
Cc1cccn2c(=S)[nH]nc12	0	3	.	.	71µM*	2.8µM*
CCOc1ccc(C(c2c(O)cc(C)n(Cc3ccco3)c2=O)N2CCCCC2)cc1 (stereo not drawn)	.	.	-9%	?	9%[57 µM]	-27%
O=C(NC(c1ccccc1)c1ccccn1)c1cccc([N+](=O)[O-])c1 (stereo not drawn)	-8	-2	.	?	28%	-2%
Cc1cc(C)nc(CCNC(=O)CC2C(=O)NCCN2Cc2ccc(F)cc2Cl)n1 (stereo not drawn)	-3	-11	-5%	45µM*	16%	-7%
O=C(Oc1ccc(C(=S)N2CCCCC2)cc1)c1ccccc1	-26	-22	-16%	35µM*	?	-21%
CC(/C=C/c1ccco1)=N\NC(=O)CNc1ccc2ccccc2c1	-5	.	35µM*	5.6µM*	-20%	?
O=C(CSC1=NS(=O)(=O)c2cc(F)ccc2N1)Nc1ccccc1	11	7	3%	-22%	17%	?
CCc1ccc(NC(=O)c2nnn(Cc3cccc(C(F)(F)F)c3)c2N)cc1	.	.	-33%	-10%[59 µM]	31%	-6%
CCOC(=O)c1c(C)[nH]c(C)c1S(=O)(=O)N(C)CC(=O)Nc1cccc(C(F)(F)F)c1	.	.	-2%	-1%[59 µM]	8%	-6%
CN(C)NC1CCS(=O)(=O)C1 (stereo not drawn)	1	12	?	10µM*	52%	?
Cc1ccc(CNC(=O)Cn2ncc3c([nH]c4ccc(C)cc43)c2=O)cc1	.	.	9%[57.1 µM]	-23%[59 µM]	12%	-5%
CC(Sc1nnc(N)s1)C(=O)NCc1ccc2c(c1)OCO2 (stereo not drawn)	1	.	0%	14%[12.7 µM]	26%	-16%
COc1cccc(/C=N/NC(=O)c2ccc(=O)n(C)c2)c1O	-88*	-87*	?	16%[59 µM]	17%	56µM*
COc1ccc(NC(=S)Nc2ccc(S(N)(=O)=O)cc2)c(OC)c1	-2	20	-38%	56µM*	-10%	-10%
COc1ccc(-n2c(=O)c3sc4ccccc4c3n(Cc3ccccc3)c2=O)cc1	.	.	-8%	-29%[59 µM]	16%	-21%
COc1cc(Br)ccc1C1C(C(=O)Nc2ccc(C)cc2C)=C(C)Nc2nnnn21 (stereo not drawn)	.	.	-38%	-4%[59 µM]	27%	-9%
c1ccc(C2NCCn3cccc32)cc1 (stereo not drawn)	-5	-2	?	50µM*	26%	?
Cc1ccc(Cl)cc1NCc1nnc2n1CCCCC2	.	.	2%	3%[59 µM]	25%[57 µM]	-6%
Cc1ccc(CN2CCSc3ccc(C(=O)NCCc4ccccc4)cc32)cc1	.	.	-14%	-1%[59 µM]	14%	-23%
Cc1ccc(-n2nc(C)c3c(C)cc(=O)n(CC(=O)NC(C)C)c32)cc1	.	.	-1%	21%[59 µM]	-1%	5%
CCN(CC)S(=O)(=O)c1ccc(N2CCCC2)c(NS(=O)(=O)c2ccc([N+](=O)[O-])cc2)c1	-9	-4	-38%	10µM*	2%	-26%[57.1 µM]
O=c1[nH]c(C2CCN(S(=O)(=O)c3ccccc3)CC2)nc2c1nnn2Cc1ccccc1	-9	-29	-9%	?	1%	50µM*
N#CC1=C(N)Oc2c(ccc3ccccc23)C1c1cccs1 (stereo not drawn)	-11	-20	?	7.1µM*	-5%	-30%
Cc1cc(C(=O)OCC(=O)Nc2cccc(S(N)(=O)=O)c2)c(C)o1	-16	-68*	.	.	2%	-25%
SMILES	Six1-Eya2 inh	CtBP-E1A blk	BAZ2B block	G9a block	HP1b binding inh	JMJD2A Tudor
CCOC(=O)c1cc(-c2ccccc2)n(CCCC(=O)Nc2cccc(Cl)c2C)c1C	.	.	-9%	-18%[59 µM]	9%	-15%
CN1CCC(N(C)S(=O)(=O)c2ccc(NC(=O)COc3ccc(Br)cc3Cl)cc2)CC1	-18	-6	?	7%[0.501 µM]	-6%	-27%
CCCN1CCN(CCCNC(=O)Cn2c(-c3cccs3)cc3cc(Cl)ccc32)CC1	.	.	-26%	?	43%	-31%
Cc1ccccc1C(=O)Nc1nc2c(s1)CC(C(C)(C)C)CC2 (stereo not drawn)	.	.	7%	26%[59 µM]	73%	-33%
COc1ccc2c(c1)c1c(c(=O)n(Cc3ccccc3)c(=O)n1CC(=O)NCc1ccccc1Cl)n2C	.	.	1%	-5%[59 µM]	36%	6%
COc1cc(CN2CCN(c3cccc(C)c3C)CC2)cc(OC)c1O	-18	-13	50µM*	?	-33%	1µM*
COc1cccc(/C=N/NC(=O)c2c(C)nc3ccc(Cl)cn23)c1O	-78*	-94*	8.9µM*	-10%	23%	56µM*
COc1cc([C@@H]2C[C@H]3CN(c4ccccc4)C(=O)[C@]34CCCN24)cc(OC)c1OC	1	.	2%	.	26%	-22%
COc1ccc(C(=O)CN2CCN(S(=O)(=O)c3cccc([N+](=O)[O-])c3)CC2)cc1OC	1	0	4%	8.9µM*	32%	-10%
Cc1cccc(OCC(=O)N/N=C/c2cccn2C)c1	-13	.	-38%	?	-4%	?
C=CCOc1ccc(/C(O)=C2/C(=O)C(=O)N(CCCN3CCOCC3)C2c2ccc(OC)cc2)cc1 (stereo not drawn)	0	0	-4%	?	9%	-29%
COc1ccc(N2CCN(C(=O)CCC(=O)NNc3nc4ccccc4c4nc(C)nn34)CC2)cc1	-10	-11	-1%	22µM*	29%	-12%
